# Rows were chosen to be rich in hits. Some 0.34% of all compounds tested hit in one or more screens of this group.
# IMPase Li inh = membrane-permeable IMPase blocker, potentiated with lithium | AID 1457 | Potency, µM (highest dose often 59.4 µM), without a hit: at the top dose activity, negative = IMPase inhibition, hits mostly inhibitors | 210,000 compounds, 0.35% hits | CHO-M1 cells, IP1 TR-FRET (IP-One), carbachol + lithium;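 also: IP1 builds up when IMPase is blocked and the TR-FRET signal falls; potency is read from the fitted curve at half-maximal effect; plate controls were basal vehicle for no effect and high inhibitor control for full effect; nearly all actives have a fitted effect of over 50% in size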
#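 Readout is a homogeneous TR-FRET IP1 immunoassay (Ex 320, Em 665 and 620), where raised cytosolic IP1 lowers signal. Cells were CHO-M1 treated 30 min at 37C with test compounds plus a little lithium; AC50 values came from Hill-equation fitting.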
# LMNA splice mod = modulators of lamin A splicing; HeLa LMNA splicing GFP/RFP minigene ratio, 48 h; Potency, µM (series often up to 46.1 µM), without a hit: at the highest dose ratio change, negative = inhibition, usual class: inhibitors; 200,000 compounds, 0.01% hits; AID 1487; active = well fitted inhibition curve with a large enough effect in the signal ratio, with a control signal flat, not every such curve was filed as active; inconclusive = small, poorly fitted or top-dose-only effect, or effect the other way, or a change in a side signal; the % refers to the signal ratio; also: potency is read from the fitted curve at half-maximal effect; % is scaled to controls: 0 for no effect and ±100 for the full control effect
#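 S3 HeLa cells stably expressing lamin A-EGFP splicing minigene plus DsRed2, 600 cells/well, 48 h compound exposure at 37C. Laser-scanning cytometry; analysed as GFP (500-530 nm)/RFP (575-640 nm) total intensity ratio; 0.5% DMSO vehicle.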
# TCR act = activates T cell receptor signaling | 330,000 tested, under 10 active | Potency, µM (top dose mostly 9.22 µM), for inactives: top-dose activation of IL-2 secretion, most hits filed as activators | primary human leukocytes, anti-CD3, IL-2 HTRF, 48 h; also: % of control where 0% means no effect
#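 Activity was scored as IL-2 release from primary human leukocytes given only a TCR signal (a-CD3 beads) plus compound for 48 hr. Detection used a two-antibody HTRF format read at 665nm.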
# KinaseGlo FLuc = blocks Kinase-Glo luciferase, a counter-screen artifact | AID 1379 | 200,000 compounds, 0.28% hits | Kinase-Glo luciferase, ATP luminescence, 8 min | Potency, µM (highest dose often 38.3 µM), without a hit: at the highest dose activity change, negative = inhibition, hits mostly inhibitors | Q27757; also: potency is read from the fitted curve at half-maximal effect; % is scaled to controls: 0 for no effect and ±100 for the full control effect; nearly all actives have a fitted effect of over 60% in size
#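 Substrate mix (final 50 mM imidazole pH 7.2, 50 mM KCl, 7 mM MgCl2, 10 uM ATP, 0.01% Tween 20, 0.05% BSA) plus pin-tool compound, then Kinase-Glo detection mix; 8 min ambient, luminescence read.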
# * = called active by the depositor; ? = inconclusive; · = no result given; ! = a repeat was not active; [ ] = remark or other dose. Unless noted, calls follow the shape of the dose curve; as a rule, active = well fitted curve in the direction sought with a large enough effect; inconclusive = small, poorly fitted or top-dose-only effect, or another doubt; inactive = no such curve, though single readings can be large; an effect the other way counts as inactive or inconclusive.
SMILES,IMPase Li inh,LMNA splice mod,TCR act,KinaseGlo FLuc
COc1ccc(/C=N/Nc2ncc(-c3ccccc3)cn2)c(OC)c1,5.0%,-7.9%,-3.9%[46.1 µM],-1.4%
CC[C@H](C(=O)c1cccs1)C(O)(C(F)(F)F)C(F)(F)F,6.9%,·,·,-3.8%[7.66 µM]
CC(C)c1ccc(/C=N/n2cnnc2)cc1,·,·,1.2%,·
Cc1ccc(C)c2nc(SCC(=O)NCc3cccs3)c(C#N)cc12,5.01µM*,10.8%,7.6%,-2.1%
COC(=O)c1sccc1S(=O)(=O)N(CC(=O)NCc1ccc(C)cc1)c1ccc(C)c(C)c1,·,16.0%[46 µM],·,·
NC(=S)N/N=C/c1ccccc1OCCSc1ccc(Cl)cc1,8.1%,?,-0.1%[46.1 µM],-1.1%
Cc1nonc1NC(=O)CSc1nc(C2CCCCC2)nc2ccccc12,6.2%[38.3 µM],1.3%,3.1%,1.9%
Clc1ccc(N2CCN(c3ncnc4c3oc3ccccc34)CC2)cc1,10µM*,0.4%,11.1%,0.1%
COc1ccc(-c2n(CC(=O)OC3CC(C)CCC3C(C)C)c3ccccc3[n+]2C)cc1 (stereo not drawn),19.9%,·,-4.0%,3.55µM*
O=C(COc1ccc2ccccc2c1)Nc1nccs1,4.0%,·,3.3%,-19.3%
Cc1cc(C(=O)C(C)OC(=O)c2cnccn2)c(C)n1-c1ccccc1 (stereo not drawn),·,·,-1.8%,·
CCNC(=S)Nc1ccc(N2CCCCC2)cc1,-2.7%,?,-8.6%,-0.6%
CSc1ccc(/C=N/NC(=O)c2ccc(O)cc2)cc1,15.3%,-0.3%,-2.4%[46.1 µM],12.6µM*
CCOC(=O)c1sc2nc(Cc3ccc(Cl)cc3)[nH]c(=S)c2c1C,7.94µM*,?,0.0%,1.6%
Cn1c(C(=O)NCC2CCCO2)cc2c(=O)n3ccccc3nc21 (stereo not drawn),8.91µM*,-10.4%,-9.5%,2.6%
CC(C)OC(=O)CNc1n[nH]c(=S)[nH]c1=O,11.2µM*,·,7.9%,0.2%
O=c1c(O)c(-c2ccc(O)c(O)c2)oc2cc(O)ccc12,11.2µM*!,?,1.0%,1.2%
Cc1ccc2nc(-c3ccc(O)cc3)oc2c1,·,·,0.2%,·
N#CCCn1c(=O)c(-c2ccc(F)cc2)nc2cnc(Oc3cccc(Cl)c3)nc21,8.91µM*,·,·,-0.3%
O=C(CN1C(=O)COc2ccccc21)N(Cc1cccnc1)Cc1ccccc1F,24.7%[38.3 µM],5.0%,0.2%,0.4%
COc1cc2c(-c3ccc(O)cc3)nc3c(c(C)nn3-c3ccccc3)c2cc1OC,10.1%,-5.7%,2.0%[46.1 µM],-0.5%
Cc1ccc(-n2c(SCC(=O)Nc3cc(C)on3)nc3c([nH]c4ccccc43)c2=O)cc1,19.7%[38.3 µM],-6.5%,-5.1%,6.0%
CCOc1ccc(Nc2nc3ccccc3n3nnnc23)cc1,14.0%[38.3 µM],14.8%,0.9%,0.1%
COc1ccc2nc(NC(=O)Nc3ccccc3OC)sc2c1,·,·,4.5%,·
N#CC1=C2SCN(c3ccccc3)CN2C(=O)CC1c1c(Cl)cccc1Cl (stereo not drawn),15.9%[38.3 µM],4.8%,-2.9%,0.3%
SMILES,IMPase Li inh,LMNA splice mod,TCR act,KinaseGlo FLuc
N#CC1=C2SCN(c3ccccc3)CN2C(=O)CC1c1cccs1 (stereo not drawn),28.2µM*,4.6%,-2.3%,-9.8%
Cc1nc2ccccc2nc1SCC(=O)N1CCC(C)CC1,12.6µM*,9.9%,-3.5%,2.2%
COc1ccc(-c2c3c([nH]c(=S)c2C#N)CCC3)cc1,7.94µM*,-4.6%,-1.6%,-0.1%
COC(=O)CCCCCc1ccc(C(C)=O)s1,10µM*,0.1%,0.7%,-2.3%
CCCn1cc(CN2CCC(n3nccc3NC(=O)CCOc3ccccc3)CC2)c(C)n1,·,·,-4.5%,·
COC(=O)CNc1n[nH]c(=S)[nH]c1=O,11.2µM*,-7.0%,3.6%,-1.2%
Cc1cccc(CN2CCN(CC(=O)O)C2=O)c1,11.2µM*,13.6%,·,-2.1%
Cc1ccc(C)n1-c1ccc(-c2nnc3n2CCCCC3)s1,12.6µM*,?,0.5%,-5.7%
CCc1nc2oc3cc(OC)ccc3c(=O)c2c(=O)n1-c1ccccc1,24.0%[38.3 µM],5.0%,3.1%,2.5%
COc1ccc(C(=O)CSc2nnc(CNC(=O)c3ccc(OC)cc3)n2C)cc1,15.9%[38.3 µM],6.1%,-6.0%,-1.2%
O=C(NCCc1ccccc1)C1CCN(C(=O)c2ccc([N+](=O)[O-])cc2)CC1,-0.3%,·,-1.9%,3.1%
CC(=O)c1ccc(CCCCCCCCCC(=O)O)s1,?,?,2.5%,2.9%
CCCCc1nc2c(c3c1C[C@H](C)OC3)CN(C(=O)Cc1cccs1)CC2,4.9%,-8.0%[9.22 µM],·,-2.6%[7.66 µM]
CN1CCN(S(=O)(=O)c2ccc(Cl)c(C(F)(F)F)c2)CC1,·,·,-39.2%,·
O=C(Oc1ccccc1)N1CCC2(CC1)CN(c1ccncc1)C2,24.1%,·,·,-3.0%
c1ccc(CCNc2nc3ccccc3n3nnnc23)cc1,3.55µM*,-8.6%,1.2%,1.4%
COC(=O)c1ccc(NC(=O)C(=O)c2cccn2C)cc1,2.5%,-9.1%[46 µM],-24.7%,12.6µM*
O=C(Nc1ccc(N2CCCC2=O)cc1)c1cccc(F)c1,6.7%[38.3 µM],17.5%,-7.2%,7.94µM*
O=C(/C=C/c1c(F)cccc1Cl)NCCCN1CCOCC1,·,·,-4.0%,·
CCOc1ccc(-c2ccc(SC)nn2)cc1,-3.7%,·,-2.3%,3.16µM*
Nc1ccc2nc(-c3ccccc3)[nH]c2c1,?,-12.0%,-2.2%,?
CCCCCC(=O)Nc1cc2[nH]c(=O)cc(COC)c2cc1C,11.2µM*,-14.3%,-2.1%,3.4%

# Compound activity deposited in PubChem by National Center for Advancing Translational Sciences (NCATS).
